Reference: the supplement of paper PMC6555819

Assays:
Experiment in all cases: PBM binding z-score (relative to random genomic background probes); higher = stronger binding; sequences stand for … in GC…GCGATTGACAGCGTAGAATGAAGG
[1] = system: PPARg:RXRa DBDmut IVT, anti-RXR (DBD mutation: RXRa K156A/R161A, NR concentration 270 nM, RXRa partner concentration 90 nM)
How it was run: (§1)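 Binding buffer was PBS pH 7.4 with 2% milk, 0.02% Triton X-100, 1 mM DTT, 0.2 mg/mL BSA and 0.4 mg/ml salmon testes DNA. In it, ligand-free nuclear receptor dimers were incubated 1 h on custom Agilent 4×180K protein-binding microarrays carrying double-stranded probes. Antibodies against each partner (one per run) detected binding, and z-scores were calculated against random background probes after regression normalization of scanned fluorescence.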

[2] = system: PPARg:RXRa IVT, anti-PPARg (NR concentration 270 nM, RXRa partner concentration 90 nM)
How it was run: as §1

[3] = system: PPARg DBDmut:RXRa IVT, anti-PPARg (DBD mutation: PPARg1 K132A/R137A, NR concentration 270 nM, RXRa partner concentration 90 nM)
How it was run: as §1

[4] = system: PPARg DBDmut IVT, anti-PPARg (DBD mutation: PPARg1 K132A/R137A, NR concentration 270 nM)
How it was run: as §1

[5] = system: PPARg homodimer (NR concentration 180 nM)
How it was run: as §1

[6] = system: PXR:RXRa (NR concentration 270 nM, RXRa partner concentration 90 nM)
How it was run: as §1

[7] = system: PXR homodimer (NR concentration 270 nM)
How it was run: as §1

[8] = system: RARa:RXR (NR concentration 270 nM, RXRa partner concentration 90 nM)
How it was run: as §1

[9] = system: RARa homodimer (NR concentration 270 nM)
How it was run: as §1

[10] = system: RARb:RXRa (NR concentration 270 nM, RXRa partner concentration 90 nM)
How it was run: as §1

[11] = system: RARb homodimer (NR concentration 270 nM)
How it was run: as §1

[12] = system: RARg:RXRa (NR concentration 270 nM, RXRa partner concentration 90 nM)
How it was run: as §1

[13] = system: RARg homodimer (NR concentration 270 nM)
How it was run: as §1

[14] = system: RXRa DBDmut IVT, anti-RXR (DBD mutation: RXRa K156A/R161A, NR concentration 90 nM)
How it was run: as §1

[15] = system: RXRa homodimer (NR concentration 180 nM)
How it was run: as §1

[16] = system: THRa:RXRa (NR concentration 90 nM, RXRa partner concentration 90 nM)
How it was run: as §1

[17] = system: THRa homodimer (NR concentration 90 nM)
How it was run: as §1

[18] = system: VDR homodimer (NR concentration 270 nM)
How it was run: as §1

| Sequence | PBM binding z-score [1] | PBM binding z-score [2] | PBM binding z-score [3] | PBM binding z-score [4] | PBM binding z-score [5] | PBM binding z-score [6] | PBM binding z-score [7] | PBM binding z-score [8] | PBM binding z-score [9] | PBM binding z-score [10] | PBM binding z-score [11] | PBM binding z-score [12] | PBM binding z-score [13] | PBM binding z-score [14] | PBM binding z-score [15] | PBM binding z-score [16] | PBM binding z-score [17] | PBM binding z-score [18] |
| --- | --- | --- | --- | --- | --- | --- | --- | --- | --- | --- | --- | --- | --- | --- | --- | --- | --- | --- |
| CAAACTAGGTCATCCAGGACAGTGAATACATTGA | 8.23 | 8.47 | 4.2 | 2.88 | 2.69 | 2.23 | 1.49 | 2.85 | 1.49 | 3.84 | 3.12 | 4.15 | 4.93 | 2.37 | 3.09 | 3.76 | 2.38 | 2.21 |
| CCTTACGGGTCATGAGGTTATAGCACGACGAGCG | 3.29 | 4.22 | 1.38 | 0.99 | 3.37 | 4.44 | 0.345 | 5.82 | 1.27 | 4.11 | 3.4 | 5.79 | 4.57 | 1.85 | 6.48 | 3.62 | 0.938 | 1.91 |
| AGTCATAGTTCATCTAGGTAACGTAAGATATGCT | 0.73 | 2.74 | 1.12 | 0.57 | 1.23 | 2.03 | 1.24 | 1.78 | 0.89 | 3.26 | 2.23 | 3.01 | 3.33 | 2.6 | 2.02 | 2.21 | 0.0435 | 2.02 |
| AGTCAAAGTTCGTCTAGGTAACGTAAGATATGCT | -0.0534 | 1.36 | 0.664 | 0.773 | 1.41 | 1.99 | 1.83 | 1.34 | 0.143 | 2.54 | 1.35 | 1.99 | 2.11 | 3.25 | 1.39 | 1.97 | 0.129 | 2.49 |
| ACAAGCAGGCCAAGGGTCACTCAAGATTAGTCCG | 1.27 | 3.95 | 0.299 | -0.852 | 2.21 | 3.26 | -0.154 | 4.08 | 0.779 | 3.47 | 3.85 | 4.28 | 4.23 | 0.479 | 4.21 | 2.67 | 0.327 | 0.958 |
| TCTTGTAGAGCAATAGAGGTTAAGAAAGTGCGCT | 1.71 | 1.36 | -0.0371 | 0.131 | -0.051 | 2.73 | -0.322 | 1.25 | -0.851 | 0.425 | 0.76 | 0.413 | 0.158 | -0.107 | 0.858 | 1.76 | -1.07 | -0.332 |
| TGAATGAGGTTATAAGATCAGGTAACGTTGCAAA | 1.19 | 1.74 | 0.858 | 0.555 | 0.252 | 0.996 | 0.0498 | 1.59 | 0.49 | 1.12 | 0.391 | 1.41 | 1.13 | 0.758 | 1.87 | 2.61 | 1.06 | 0.507 |
